An excerpt weighted towards active compounds, which were near 19% of everything screened.
ELG1 DNA repair: inhibitors of ELG1-dependent DNA repair in HEK293T cells. HEK293T ELG1-luciferase reporter, luminescence, 16 h; DNA damage induced by 5-fluorouridine. 330,000 compounds, 2.3% hits. Potency, µM (series often up to 46.1 µM), for inactives: at the top dose activity change, negative = inhibition, hits mostly inhibitors. AID 504467; note: potency is the fitted concentration of half-maximal effect; nearly all actives have a fitted effect of over 55% in size
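In this reporter screen, reduction of luminescence relative to DMSO vehicle indicated activity. Compounds and 5-fluorouridine were added together to 2,000 cells per well, incubated for 16 hr at 37 °C, then developed with ONE-Glo.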
HT1080-NT tox: kills 2HG-producing HT-1080-NT fibrosarcoma cells; HT-1080-NT fibrosarcoma viability, CellTiter-Glo ATP luminescence, 48 h; Potency, µM (highest dose often 46.1 µM), for the others: top-dose activity, negative = less viability, hits mostly cytotoxic; 360,000 compounds, 1.6% hits;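 note: NT is the 2HG producing partner of a matched IDH1 knockdown line; potency is the fitted concentration of half-maximal effect; 0% = DMSO-treated cells and -100% = media-only wells without cells; nearly all actives have a fitted effect of over 55% in size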
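HT-1080-NT fibrosarcoma cells (2HG-overproducing), 750 cells/well in RPMI with 5% FBS, dosed after 2 h and incubated 48 h at 37C. CellTiter-Glo luminescence normalized to DMSO and no-cell wells; concentration-response curves fitted and classed.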
HT1080 IDH1KD tx: toxicity to HT-1080 IDH1 knockdown cells (counter line); HT-1080 IDH1 knockdown viability, ATP luminescence, 48 h; Potency, µM (doses to about 46.1 µM), for the others: top-dose activity, negative = toxicity, hits mostly cytotoxic; 360,000 compounds, 2% hits;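 note: potency is the fitted concentration of half-maximal effect; 0% = DMSO wells and -100% = cell-free medium wells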
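CellTiter-Glo luminescence after 48 h compound exposure at 37 degrees C of IDH1-knockdown HT-1080 cells in 5% FBS RPMI. %Activity scaled between DMSO wells and cell-free media wells, with curves fitted and assigned curve classes.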
DT40 TDP1 no CPT: qHTS for Inhibitors of human tyrosyl-DNA phosphodiesterase 1 (TDP1): qHTS in cells in absence of CPT. DT40 Tdp1-/- hTDP1 cells, no CPT, ATP luminescence, 48 h. Potency, µM (doses to about 46.2 µM), for the others: top-dose activity change, negative = growth inhibition, actives largely listed as inhibitors. 420,000 compounds, 15% hits. AID 686978, 2013; note: potency is the fitted concentration of half-maximal effect; nearly all actives have a fitted effect of over 55% in size
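Luminescent ATP content (CellTiter-Glo) served as the growth readout. Knockout chicken DT40 cells expressing human TDP1 were exposed to compounds without camptothecin for a minimum 48 hr at 37 °C.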
TDP1 cell CPT: growth inhibition of DT40 Tdp1-/-;hTDP1 cells with camptothecin (screen for TDP1 inhibitors); 420,000 compounds, 12% hits; chicken DT40 Tdp1-/-;hTDP1 cells + 20 nM CPT, ATP luminescence, 48 h; Potency, µM (titrated, usually from 46.2 µM), for inactives: at the top dose activity change, negative = growth inhibition, usual class: inhibitors; note: potency is the fitted concentration of half-maximal effect; nearly all actives have a fitted effect of over 55% in size
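Cell growth measured by CellTiter-Glo luminescence after a minimum 48 h, 37 C compound exposure with 20 nM CPT in Tdp1-knockout DT40 cells stably expressing hTDP1, seeded 400/well; qHTS titration format.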
IL-1B inflam inh: inflammasome signaling inhibition, IL-1 beta readout; activity change, % at 57.5 µM; 360,000 compounds, 4.7% hits; THP-1 LPS/ATP IL-1B secretion, AlphaLISA, 16 h; hits give low values; in the data active = activity change below about -50%; inconclusive = mostly about -30% to -49%
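THP-1 cells pretreated 1 hr with compounds (up to 57.5 uM final), then stimulated with LPS (250 ng/mL final) plus ATP (1.25 mM final); secreted IL-1B measured by AlphaLISA after 16 hr, decreased signal indicating inhibition.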
Starred values were filed as active, the others as inactive; u = inconclusive; x = no result shown; + = active, no number; [ ] = remark or other dose. Unless noted, calls come from the whole dose curve; as a rule, active = well fitted curve in the direction sought with a large enough effect; inconclusive = small, poorly fitted or top-dose-only effect, or another doubt; inactive = no such curve, though single readings can be large; an effect the other way counts as inactive or inconclusive. Unless noted, % is set by controls: 0 for no effect and ±100 for the full control effect.

SMILES | ELG1 DNA repair | HT1080-NT tox | HT1080 IDH1KD tx | DT40 TDP1 no CPT | TDP1 cell CPT | IL-1B inflam inh
COc1cccc(CNC(=O)COc2cc3c(c4oc(=O)cc(C)c24)CCC(C)(C)O3)c1 | u | -1% | -5% | 16µM* | 21µM* | -8
C=CC[C@H](CC(=O)NCCO)C(=O)N[C@H](COC(=O)[C@@H](CC=C)Cc1ccc(F)cc1)C(C)(C)C | 4% | -4% | 0% | 18µM* | u | -10
CCOC(=O)Cc1c(-c2cccc(Br)c2)nc2c3ccccc3ccn12 | x | -29% | -25% | 18µM* | u | 7
CCOC(=O)c1c(NC(=O)COC(=O)/C=C/c2ccco2)sc2c1CC(C)(C)NC2(C)C | u | 2% | -4% | 5.8µM* | u | -68*
CCc1sc(C(=O)N(CCOC)c2c(N)n(Cc3ccccc3)c(=O)[nH]c2=O)cc1C | x | 3% | -1% | 6% | -3% | -16
C[C@@H]1CN([C@H](C)CO)C(=O)CCCn2nncc2CO[C@H]1CN(C)Cc1ccc(C(F)(F)F)cc1 | x | 16% | 9% | -2% | 4% | 9
O=C(O)c1cccc(-n2c(/C=C/c3ccc([N+](=O)[O-])cc3)nc3ccccc3c2=O)c1 | -17% | 12% | 5% | -20% | u | -6
COc1ccc(CCNC(=S)Nc2ccc(C(C)C)cc2)cc1 | -17% | -21% | -6% | 18µM* | u | -16
Cc1nn(-c2ccccc2)cc1/C=N/NC(N)=S | u | 2% | 14% | u | 18µM* | 0
O=C(C[C@@H]1C/C=C\C[C@H](NC(=O)OCC2c3ccccc3-c3ccccc32)C(=O)OC[C@H]2CCCN2C1=O)NCCO | 10% | -4% | 2% | u | u | 9
COc1ccc(/C=C/C(=O)Nc2ccc(-n3nncc3-c3ccc(OC)c(OC)c3)cc2)cc1OC | u | -5% | -13% | u | u | 3
CS(=O)(=O)N(Cc1ccc(Cl)cc1)c1ccc(C(=O)N/N=C/c2cc3ccccc3nc2Cl)cc1 | u | 2% | 9% | 23µM* | u | 3
Cc1ccc(Cl)cc1Nc1nn2c(=O)c3ccc(C(=O)NCc4ccc(F)cc4)cc3nc2s1 | x | x | x | 4.6µM* | 2.1µM* | x
N#CC1=C(N)Oc2n[nH]c(-c3cccs3)c2C1c1ccsc1 (centres undefined) | 16% | 2% | 5% | -12% | -21% | 19
O=C(Cc1ccccc1)Nc1ccc(NC(=O)C2CC2)nc1 | 8% | 5% | 16% | -1% | -4% | -12
C/C(=N\NC(=O)c1c(Br)c(C)nn1C)c1ccc(NC(=O)c2ccoc2C)cc1 | 1% | -13% | -16% | 23µM* | -3% | 13
COc1ccc(CCNC(=S)Nc2cc(C)cc(C)c2)cc1 | -5% | -7% | 2% | 23µM* | u | -10
Cc1cccnc1Nc1nc(-c2ccccc2)cs1 | u | -21% | -11% | 0% | u | 40
COc1cc(O)c(C(CC(=O)N2CCOCC2)c2cc(OC)c(OC)c(OC)c2)c(OC)c1 (centres undefined) | u | 13% | 10% | -1% | 5% | 13
O=C(O)CCCn1c(O)c(C=C2N=c3ccccc3=N2)sc1=S | u | -13% | -9% | u | u | 38
CC1CN(C(=O)CSc2nnc(-c3cccs3)n2N)CC(C)O1 (centres undefined) | 16% | -17% | 7% | -1% | 6% | 14
CCC(CC)NC(=O)/C=C/c1ccccc1Cl | u | -1% | -2% | u | u | 0
CCC(=O)N1CCc2cc(S(=O)(=O)N3CCN(c4ccccn4)CC3)ccc21 | u | -1% | -8% | 12µM* | u | -5
CCOc1ccc(NC(=O)CN(C)C(=O)c2cc(C3CC3)nn2-c2ccccc2)cc1OCC | -20% | -1% | 3% | u | u | -3
O=CN1CCN(C(=O)c2ccc(-c3nc4ccccc4s3)s2)CC1 | u | -2% | -1% | u | u | 11
SMILES | ELG1 DNA repair | HT1080-NT tox | HT1080 IDH1KD tx | DT40 TDP1 no CPT | TDP1 cell CPT | IL-1B inflam inh
C=C1C[C@]23CC[C@H]4C(CO)(CO)C[C@@H](O)C[C@@]4(C)[C@@H]2CC[C@H]1C3 | x | x | x | -29%[9.04 µM] | u | x
CC1CN(C(=O)CCC(=O)N2CCN(c3cccc(C(F)(F)F)c3)CC2)c2ccccc2O1 (centres undefined) | -24% | -7% | -21% | 21µM* | 18µM* | -22
CC(C)Oc1ccc(CNC(=O)c2ccc3nc(Cc4ccccc4)oc3c2)cc1 | x | x | x | -28% | u | x
CNS(=O)(=O)c1ccc(C(=O)NCC(=O)NC(C)c2cccs2)cc1 (centres undefined) | 0% | -2% | 2% | 20% | -11% | 0
COc1cc(CN2CCN(c3cccc(C)c3C)CC2)cc(Br)c1O | 7% | u | u | 21µM* | 13µM* | u
Cc1ccsc1/C=C(\C(=O)c1ccc(OC(C)C)cc1)c1nc2ccccc2o1 | u | 0% | -1% | 18µM* | 16µM* | -67*
O=C(Nc1cccnc1)Nc1ccccc1Cl | u | 11% | -2% | -8% | u | 10
CCOC(=O)CCn1c(=O)c2cccn2c2cccnc21 | x | x | x | -6% | -2% | x
O=c1c2sc3ccccc3c2n(Cc2ccccc2F)c(=O)n1Cc1ccccc1 | x | x | x | u | -18% | x
CC1(C)OC(c2ccccc2)=C/C(=C/C=Nc2ccccc2)O1 | u | 1% | -4% | u | 23µM* | -5
CC(=O)c1sc(-c2ccc(F)cc2)cc1NS(=O)(=O)c1ccc(C)cc1 | 18µM* | 8% | 0% | u | -10% | 17
CSc1ccccc1C(=O)NCC1Cc2cccc(-c3ncccc3C)c2O1 (centres undefined) | x | x | x | -23% | -8% | x
COc1cccc2c(N/N=C/c3ccccc3)cc(C)nc12 | -12% | -2% | 0% | 0% | -13% | 8
O=c1[nH]c2ccc([N+](=O)[O-])cc2nc1/C=C(\O)c1ccccc1 | 1% | u | 7% | u | u | 49
CC(C)C1C(=O)N(Cc2cn(CC3CCCCC3)nn2)CCS(=O)(=O)N1Cc1ccc(-c2cccc(CO)c2)cc1 (centres undefined) | x | u | u | 8.2µM* | 18µM* | u
COc1cccc(-c2nccc(-n3ccnc3)n2)c1 | x | x | x | u | 9% | x
CCN(C(=O)c1cc2c(=O)[nH]c3ccc(C)cc3c2s1)c1ccccc1F | 1% | 1% | -3% | u | 13µM* | 13
Cc1cccc(-c2ccc3[nH]c4c(c3c2)CCN2C[C@@H]([C@H](C)O)[C@@H](N(C)C(=O)NC3CCCCC3)C[C@@H]42)c1 | x | u | u | u | 13µM* | -15
Cc1occc1C(=O)Nc1ccc(OCc2ccccc2)cc1 | 1% | u | u | 16µM* | -14% | 31
Cc1ccc(C)c(S(=O)(=O)N2CCN(C(=O)c3sccc3C)CC2)c1 | -15% | 7% | 6% | u | -21% | u
CCOC(=O)C1(CCCc2ccccc2)CCN(C(=O)COC)CC1 | 0% | u | 25% | -5% | u | 8
C[C@@]12C(=O)N(c3cccc(F)c3)C(=O)N1[C@H](c1ccc(F)cc1)[C@@H]1C(=O)N(C3CCCCC3)C(=O)[C@@H]12 | 3% | -6% | -12% | u | 21µM* | -7
